The structures appear in SMILES notation.

The target of the experiment is Acyl-protein thioesterase 1 (Homo sapiens) (UniProt O75608). The experiment can be described thus: LYPLA1 enzyme kinetics with inhibitors – biochemical, substrate-based fluorescence, Ki, Km, late-stage follow-up (AID 651998). Conditions: recombinant LYPLA1, resorufin acetate hydrolysis fluorescence, without test compound, enzyme Km for substrate.
Chain of Acyl-protein thioesterase 1 (Homo sapiens) (O75608 whole entry, looked up): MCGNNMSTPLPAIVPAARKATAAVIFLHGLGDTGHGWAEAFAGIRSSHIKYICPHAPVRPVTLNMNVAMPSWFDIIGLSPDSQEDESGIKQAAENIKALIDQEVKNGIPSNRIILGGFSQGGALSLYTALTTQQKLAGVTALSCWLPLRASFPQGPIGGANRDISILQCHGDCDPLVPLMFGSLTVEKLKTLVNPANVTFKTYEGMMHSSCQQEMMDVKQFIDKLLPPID

The term Km denotes the substrate concentration at which the rate is half of its maximum. `O=C(CN1CCN(C(=O)c2ccco2)CC1)Nc1cc(C(F)(F)F)ccc1Cl`: the Km is 28.3 µM.

Values taken from PubChem BioAssay AID651998 (The Scripps Research Institute Molecular Screening Center, 2013).
